# Results taken from the supplement of paper PMC10849652.
# Targets with a hit are over-represented here; the source holds about 7,900 in all. About 0.6% of all pairs of compound and target were hits. A number with no mark means an inactive call.
# Columns and labels:
# Test in all cases: log2 fold change, soluble protein after heating vs DMSO (PISA); higher = thermal stabilisation; K562 cells, 10 uM, 30 min; active = over 0.2 and 3.5 SD of the protein, either way, in both replicates (recomputed)
# [1] = compound: CC1=C(C=C(C=C1)NC(=O)C2=CC(=CC=C2)C(C)(C)C#N)NC3=CC4=C(C=C3)N=CN(C4=O)C
# Outline: (§1)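 K562 cells at 2×10^6 cells/mL were treated for 30 min with 10 μM compound, and aliquots were heated for 3 min over 48°C-58°C before pooling. Extraction used PBS with 0.5% NP-40 at 4°C, and soluble protein was the supernatant after 21,000xg for 90 min, measured by TMTpro 16plex LC-MS/MS with channel sums equalised. Thermal stability values, relative to control samples and from duplicates, are log2 fold changes.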
# [2] = compound: CC1=C(C=C(C=C1)NC(=O)C2=CC(=CC=C2)N(C)C)NC(=O)C3=CC=C(C=C3)O
# Outline: as §1
# [3] = compound: CC1=CC=C(C=C1)SC2=C3C=C(SC3=CN=C2)C(=O)N
# Outline: as §1
# [4] = compound: CC1=NC(=CC=C1)C2=C(N=C(N2)C(C)(C)C)C3=CC4=NC=CN=C4C=C3
# Outline: as §1
# Nexturastat A = compound: CCCCN(Cc1ccc(C(=O)NO)cc1)C(=O)Nc1ccccc1 [Nexturastat A]
# Outline: as §1
# vemurafenib = compound: CCCS(=O)(=O)Nc1ccc(F)c(C(=O)c2c[nH]c3ncc(-c4ccc(Cl)cc4)cc23)c1F [vemurafenib]
# Outline: as §1
# [5] = compound: CCCS(=O)(=O)Nc1ccc(F)c(C(=O)c2c[nH]c3ncc(Cl)cc23)c1F
# Outline: as §1
# [6] = compound: CCCc1cc(C)[nH]c(=O)c1CNC(=O)c1cc(-c2ccnc(N3CCN(C)CC3)c2)cc2c1cnn2C(C)C
# Outline: as §1
# givinostat = compound: CCN(CC)Cc1ccc2cc(COC(=O)Nc3ccc(C(=O)NO)cc3)ccc2c1 [givinostat]
# Outline: as §1
# barasertib = compound: CCN(CCCOc1ccc2c(Nc3cc(CC(=O)Nc4cccc(F)c4)[nH]n3)ncnc2c1)CCOP(=O)(O)O [barasertib]
# Outline: as §1
# [7] = compound: CC[C@@H]1C(=O)N(C)c2cnc(Nc3ccc(C(=O)NC4CCN(C)CC4)cc3OC)nc2N1C1CCCC1
# Outline: as §1
# volasertib = compound: CC[C@@H]1C(=O)N(C)c2cnc(Nc3ccc(C(=O)N[C@H]4CC[C@H](N5CCN(CC6CC6)CC5)CC4)cc3OC)nc2N1C(C)C [volasertib]
# Outline: as §1
# [8] = compound: CC[C@H](C)N1C=C(C2=C(C=C(C=C21)C3=CN=C(C=C3)N4CCNCC4)C(=O)NCC5=C(C=C(NC5=O)C)C)C
# Outline: as §1
# epoxomicin = compound: CC[C@H](C)[C@@H](C(=O)N[C@@H]([C@@H](C)O)C(=O)N[C@@H](CC(C)C)C(=O)[C@]1(CO1)C)NC(=O)[C@H]([C@@H](C)CC)N(C)C(=O)C [epoxomicin]
# Outline: as §1
# [9] = compound: CCn1c(C(=O)N(C2CC2)C2CC2)cc2c3c(ncn3C)c(Nc3cc(C)n(C)n3)nc21
# Outline: as §1
# [10] = compound: CCn1cc(-c2ccnc3[nH]c(-c4cccc(CN(C)C)c4)cc23)c(-c2ccc(NC(=O)N(C)C)cc2)n1
# Outline: as §1
# [11] = compound: CN(C)CC(=O)Nc1ccc2[nH]c(=O)c3ccccc3c2c1
# Outline: as §1
# rosiglitazone = compound: CN(CCOC1=CC=C(C=C1)C[C@H]2C(=O)NC(=O)S2)C3=CC=CC=N3 (racemic) [rosiglitazone]
# Outline: as §1
# [12] = compound: CN1C2=C(C3=C1C(=O)N(N=C3)CC4=CC(=CC=C4)N)SC(=C2)S(=O)C
# Outline: as §1
# [13] = compound: CN1CCC(CNc2ccc3ncc(-c4cccc(OC(F)(F)F)c4)n3n2)CC1
# Outline: as §1
# Sequence of UniProt Q9HAN9 (Q9HAN9 whole entry, looked up): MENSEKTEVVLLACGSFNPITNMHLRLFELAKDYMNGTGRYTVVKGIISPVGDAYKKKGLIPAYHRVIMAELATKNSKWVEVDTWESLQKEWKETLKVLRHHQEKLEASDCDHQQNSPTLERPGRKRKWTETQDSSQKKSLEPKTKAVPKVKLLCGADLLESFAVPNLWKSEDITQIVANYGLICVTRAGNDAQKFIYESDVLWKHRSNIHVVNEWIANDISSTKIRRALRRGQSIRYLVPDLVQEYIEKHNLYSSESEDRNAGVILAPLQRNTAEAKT
# Sequence of UniProt Q99747 (Q99747 whole entry, looked up): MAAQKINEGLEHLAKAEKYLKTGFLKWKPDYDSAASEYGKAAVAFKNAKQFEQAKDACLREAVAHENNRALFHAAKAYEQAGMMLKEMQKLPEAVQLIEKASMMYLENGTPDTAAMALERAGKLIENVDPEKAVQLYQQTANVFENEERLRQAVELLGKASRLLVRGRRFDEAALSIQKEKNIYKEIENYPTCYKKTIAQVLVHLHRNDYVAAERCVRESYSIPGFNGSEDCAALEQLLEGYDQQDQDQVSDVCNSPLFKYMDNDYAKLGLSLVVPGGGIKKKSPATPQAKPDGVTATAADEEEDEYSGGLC
# Sequence of UniProt Q8NCF5 (Q8NCF5 whole entry, looked up): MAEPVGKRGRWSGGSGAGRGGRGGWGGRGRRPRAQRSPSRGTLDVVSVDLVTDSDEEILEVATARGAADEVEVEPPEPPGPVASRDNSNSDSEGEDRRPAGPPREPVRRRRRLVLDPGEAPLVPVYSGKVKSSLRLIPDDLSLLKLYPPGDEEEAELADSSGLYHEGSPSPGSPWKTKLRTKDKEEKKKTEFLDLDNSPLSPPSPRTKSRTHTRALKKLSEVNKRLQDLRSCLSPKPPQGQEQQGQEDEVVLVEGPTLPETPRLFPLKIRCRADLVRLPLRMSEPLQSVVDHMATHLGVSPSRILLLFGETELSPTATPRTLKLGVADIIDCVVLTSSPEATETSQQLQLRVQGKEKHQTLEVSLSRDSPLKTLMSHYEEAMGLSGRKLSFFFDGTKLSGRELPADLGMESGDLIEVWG
# Sequence of UniProt Q9UMY1 (Q9UMY1 whole entry, looked up): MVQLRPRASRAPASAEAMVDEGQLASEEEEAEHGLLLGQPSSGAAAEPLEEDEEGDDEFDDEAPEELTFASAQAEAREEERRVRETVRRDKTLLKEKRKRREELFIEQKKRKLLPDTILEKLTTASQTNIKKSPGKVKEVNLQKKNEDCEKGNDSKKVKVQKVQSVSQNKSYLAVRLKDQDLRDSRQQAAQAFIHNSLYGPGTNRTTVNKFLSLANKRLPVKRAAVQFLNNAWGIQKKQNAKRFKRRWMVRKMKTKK
# Sequence of UniProt O95747 (O95747 whole entry, looked up): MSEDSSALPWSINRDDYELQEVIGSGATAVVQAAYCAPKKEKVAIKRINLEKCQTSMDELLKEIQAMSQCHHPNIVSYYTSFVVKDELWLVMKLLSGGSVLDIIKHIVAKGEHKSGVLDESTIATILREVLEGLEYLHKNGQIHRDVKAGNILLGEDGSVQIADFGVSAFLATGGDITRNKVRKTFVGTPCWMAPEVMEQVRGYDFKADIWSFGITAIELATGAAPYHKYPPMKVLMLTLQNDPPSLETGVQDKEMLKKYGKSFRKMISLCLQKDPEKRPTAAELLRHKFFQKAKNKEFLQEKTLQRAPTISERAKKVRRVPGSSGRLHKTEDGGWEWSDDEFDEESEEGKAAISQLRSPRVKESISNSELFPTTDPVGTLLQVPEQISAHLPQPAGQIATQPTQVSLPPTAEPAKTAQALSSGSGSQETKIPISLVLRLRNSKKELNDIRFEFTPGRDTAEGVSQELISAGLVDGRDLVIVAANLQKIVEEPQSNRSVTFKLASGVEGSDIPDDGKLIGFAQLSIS
# Sequence of UniProt Q13423 (Q13423 whole entry, looked up): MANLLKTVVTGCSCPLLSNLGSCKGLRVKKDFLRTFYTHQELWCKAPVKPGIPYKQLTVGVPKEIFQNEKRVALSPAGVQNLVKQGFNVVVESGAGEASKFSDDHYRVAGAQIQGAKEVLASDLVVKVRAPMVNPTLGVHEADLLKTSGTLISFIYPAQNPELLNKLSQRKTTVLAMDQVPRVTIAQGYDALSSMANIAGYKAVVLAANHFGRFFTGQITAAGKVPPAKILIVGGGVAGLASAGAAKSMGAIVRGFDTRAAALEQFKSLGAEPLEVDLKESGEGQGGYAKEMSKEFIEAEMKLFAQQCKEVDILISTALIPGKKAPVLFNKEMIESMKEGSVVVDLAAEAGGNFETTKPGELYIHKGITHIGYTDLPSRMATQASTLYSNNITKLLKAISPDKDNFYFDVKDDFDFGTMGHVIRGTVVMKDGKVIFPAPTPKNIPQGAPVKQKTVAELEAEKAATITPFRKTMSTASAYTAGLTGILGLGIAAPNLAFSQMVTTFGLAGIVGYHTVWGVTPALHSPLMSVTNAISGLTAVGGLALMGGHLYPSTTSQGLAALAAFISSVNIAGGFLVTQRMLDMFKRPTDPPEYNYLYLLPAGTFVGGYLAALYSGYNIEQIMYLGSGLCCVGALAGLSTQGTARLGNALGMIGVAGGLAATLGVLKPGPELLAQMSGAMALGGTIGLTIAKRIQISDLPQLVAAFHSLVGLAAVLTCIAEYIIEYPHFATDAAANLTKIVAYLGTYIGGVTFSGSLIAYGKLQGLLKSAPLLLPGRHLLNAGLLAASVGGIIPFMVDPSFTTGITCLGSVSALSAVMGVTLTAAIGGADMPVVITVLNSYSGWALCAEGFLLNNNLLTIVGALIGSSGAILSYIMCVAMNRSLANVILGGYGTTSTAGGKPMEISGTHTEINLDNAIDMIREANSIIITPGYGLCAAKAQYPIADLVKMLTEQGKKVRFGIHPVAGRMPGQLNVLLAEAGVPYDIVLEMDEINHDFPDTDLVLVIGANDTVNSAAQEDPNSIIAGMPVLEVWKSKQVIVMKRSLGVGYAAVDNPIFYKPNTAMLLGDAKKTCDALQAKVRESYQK
# Sequence of UniProt P55786 (P55786 whole entry, looked up): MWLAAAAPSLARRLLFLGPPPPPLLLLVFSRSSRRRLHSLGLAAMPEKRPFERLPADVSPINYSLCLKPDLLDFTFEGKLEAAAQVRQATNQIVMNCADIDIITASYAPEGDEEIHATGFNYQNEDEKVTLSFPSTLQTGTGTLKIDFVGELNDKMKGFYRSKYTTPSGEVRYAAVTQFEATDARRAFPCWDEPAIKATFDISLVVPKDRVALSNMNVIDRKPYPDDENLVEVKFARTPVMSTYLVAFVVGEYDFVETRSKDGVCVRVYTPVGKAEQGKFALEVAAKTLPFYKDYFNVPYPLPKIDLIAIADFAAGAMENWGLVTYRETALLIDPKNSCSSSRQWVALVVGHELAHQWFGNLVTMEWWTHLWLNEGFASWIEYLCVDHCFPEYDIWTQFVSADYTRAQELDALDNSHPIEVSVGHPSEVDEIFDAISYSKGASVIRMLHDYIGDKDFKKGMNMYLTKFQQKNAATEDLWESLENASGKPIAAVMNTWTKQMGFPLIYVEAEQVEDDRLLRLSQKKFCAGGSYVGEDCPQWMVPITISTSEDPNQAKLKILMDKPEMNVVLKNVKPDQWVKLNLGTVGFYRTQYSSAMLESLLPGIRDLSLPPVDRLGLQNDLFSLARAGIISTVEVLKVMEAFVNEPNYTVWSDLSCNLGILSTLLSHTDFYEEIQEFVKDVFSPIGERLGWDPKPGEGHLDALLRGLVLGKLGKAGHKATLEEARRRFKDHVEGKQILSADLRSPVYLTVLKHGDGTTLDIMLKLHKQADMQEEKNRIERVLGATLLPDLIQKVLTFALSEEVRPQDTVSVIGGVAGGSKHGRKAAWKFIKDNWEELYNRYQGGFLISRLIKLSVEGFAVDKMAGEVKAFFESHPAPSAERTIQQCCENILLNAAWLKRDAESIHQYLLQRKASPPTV
# Sequence of UniProt O60551 (O60551 whole entry, looked up): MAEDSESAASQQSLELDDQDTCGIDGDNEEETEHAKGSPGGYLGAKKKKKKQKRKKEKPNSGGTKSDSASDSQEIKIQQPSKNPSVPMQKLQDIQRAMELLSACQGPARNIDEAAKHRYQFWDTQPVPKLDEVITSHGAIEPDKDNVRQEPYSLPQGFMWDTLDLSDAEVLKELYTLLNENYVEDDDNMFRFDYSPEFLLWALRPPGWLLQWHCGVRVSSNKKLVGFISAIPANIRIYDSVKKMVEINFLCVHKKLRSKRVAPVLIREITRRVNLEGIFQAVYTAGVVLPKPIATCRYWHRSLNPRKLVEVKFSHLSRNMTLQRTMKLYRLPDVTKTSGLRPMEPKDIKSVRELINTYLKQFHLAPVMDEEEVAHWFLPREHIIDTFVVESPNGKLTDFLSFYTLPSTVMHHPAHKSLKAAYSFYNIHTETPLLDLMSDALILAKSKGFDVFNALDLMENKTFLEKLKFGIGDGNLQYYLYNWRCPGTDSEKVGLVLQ
# Sequence of UniProt O43809 (O43809 whole entry, looked up): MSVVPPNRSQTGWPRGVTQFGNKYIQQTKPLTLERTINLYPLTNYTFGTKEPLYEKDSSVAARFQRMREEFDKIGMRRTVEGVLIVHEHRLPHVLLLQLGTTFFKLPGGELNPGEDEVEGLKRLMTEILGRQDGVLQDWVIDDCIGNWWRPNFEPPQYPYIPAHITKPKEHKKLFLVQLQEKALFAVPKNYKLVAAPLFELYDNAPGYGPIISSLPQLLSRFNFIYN
# Sequence of UniProt Q9NRP0 (Q9NRP0 whole entry, looked up): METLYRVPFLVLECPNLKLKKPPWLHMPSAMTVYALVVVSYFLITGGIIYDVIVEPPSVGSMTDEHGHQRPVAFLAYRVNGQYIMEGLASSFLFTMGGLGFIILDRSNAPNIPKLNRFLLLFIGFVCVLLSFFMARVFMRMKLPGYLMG
# Sequence of UniProt O75323 (O75323 whole entry, looked up): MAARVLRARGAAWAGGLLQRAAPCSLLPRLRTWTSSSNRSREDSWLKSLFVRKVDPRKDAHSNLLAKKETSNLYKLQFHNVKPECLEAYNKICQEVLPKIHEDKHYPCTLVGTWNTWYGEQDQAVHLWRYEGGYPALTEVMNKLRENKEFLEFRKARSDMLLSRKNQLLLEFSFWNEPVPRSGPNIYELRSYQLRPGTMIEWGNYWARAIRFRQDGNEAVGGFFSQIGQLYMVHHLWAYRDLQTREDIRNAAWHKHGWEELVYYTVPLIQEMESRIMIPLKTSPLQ
Target,log2 fold change [1],log2 fold change [2],log2 fold change [3],log2 fold change [4],log2 fold change (Nexturastat A),log2 fold change (vemurafenib),log2 fold change [5],log2 fold change [6],log2 fold change (givinostat),log2 fold change (barasertib),log2 fold change [7],log2 fold change (volasertib),log2 fold change [8],log2 fold change (epoxomicin),log2 fold change [9],log2 fold change [10],log2 fold change [11],log2 fold change (rosiglitazone),log2 fold change [12],log2 fold change [13]
OSTC (UniProt Q9NRP0),0.001,0.001,0.047,0.058,-0.114,-0.115,0.068,-0.058,0.076,0.061,-0.01,-0.141,0.011,-0.073,0.006,0.039,0.073,0.048,-0.129,-0.053
PACRGL (UniProt Q8N7B6),0.01,,,,,,,,,,,,,,,,,,,
NME1 isoform 2 (UniProt P15531),-0.054,0.047,0.029,-0.006,-0.067,-0.003,-0.045,-0.092,-0.07,-0.108,0.061,0.046,0.03,-0.01,-0.087,-0.134,-0.028,0.024,-0.184,-0.039
NFATC2IP (UniProt Q8NCF5),-0.029,-0.026,0.028,0.013,0.007,-0.01,0.014,0.015,0.088,0.124,-0.09,-0.278 (active),0.069,-0.052,0.022,0.038,0.048,0.041,-0.008,-0.103
ORC3 isoform 2 (UniProt Q9UBD5),-0.027,-0.056,0.146,0.075,-0.124,0.012,0.143,0.044,0.145,0.178,-0.046,-0.396,0.044,0.181,-0.053,-0.017,0.067,0.059,-0.034,-0.376
NECTIN2 (UniProt Q92692),-0.006,-0.026,0.037,-0.049,-0.117,0.016,0.019,0.005,-0.025,-0.024,0.071,0.029,-0.003,0.02,0.018,-0.044,-0.028,-0.023,-0.063,0.138
NNT (UniProt Q13423),0.02,-0.004,0.004,0.058,-0.091,0.025,0.016,-0.023,0.001,0.01,0,0.013,0.036,0.023,-0.018,-0.073,0.015,0.042,-0.097,-0.008
MTHFD1 (UniProt P11586),0.052,-0.026,0.003,0.042,-0.046,0.06,0.046,-0.013,0.048,0.038,-0.074,-0.002,0.035,0.067,-0.011,-0.159,0.051,0.024,-0.057,0.004
NUDT21 (UniProt O43809),0.052,0.077,-0.007,0.019,0,0.02,-0.053,-0.013,-0.033,-0.023,0.036,0.074,-0.033,-0.107,-0.02,0.038,-0.041,-0.028,-0.013,0.064
NIBAN1 (UniProt Q9BZQ8),0.05,-0.036,0.102,0.01,0.077,0.046,0.083,0.039,0.05,0.063,-0.16,-0.428 (active),0.073,0.066,-0.039,-0.085,0.022,0.055,0.04,-0.208
NPEPPS (UniProt P55786),0.079,-0.012,-0.004,0.018,-0.017,-0.022,0.003,0.009,-0.02,0.008,-0.005,-0.023,0.079,-0.022,0.082,-0.102,0.007,0.046,-0.098,-0.141
NMT2 (UniProt O60551),0.006,0.018,0.237,0.024,-0.037,-0.034,0.031,0.02,-0.233,0,0.013,-0.177,0.039,0.01,-0.001,-0.098,-0.013,-0.056,0.002,-0.208
NOL7 (UniProt Q9UMY1),-0.06,-0.055,-0.048,-0.193,0.214,-0.14,-0.121,0.088,0.031,-0.092,0.226,0.417,-0.086,-0.338,-0.019,0.232,-0.123,-0.154,0.316,0.237
NIPSNAP2 (UniProt O75323),0.06,-0.044,0.055,0,-0.072,0.06,0.029,0.007,-0.081,0.019,0.043,0.009,-0.003,0.07,0.009,-0.115,-0.041,0.005,-0.083,0.028
OXSR1 (UniProt O95747),0.019,-0.11,0.014,0.004,-0.021,0.037,0.038,0.007,0.055,0.035,-0.122,-0.274 (active),0.049,0.03,-0.018,-0.077,0.043,0.053,0.008,-0.24 (active)
NMNAT1 (UniProt Q9HAN9),-0.079,0.006,-0.09,-0.196,0.132,-0.162,-0.139,0.178,0.042,-0.064,0.302,0.161,-0.007,-0.168,-0.06,0.098,-0.092,-0.126,0.228,0.053
NAPG (UniProt Q99747),0.044,-0.115,0.077,0.006,0.004,0.067,0.155,0.045,0.123,0.107,-0.118,-0.462 (active),0.072,0.069,-0.05,-0.076,0.048,0.088,0,-0.028
